AMA1 RON2 block = qHTS for Inhibitors of AMA1-RON; Towards Development of Antimalarial Drug Lead: Primary Screen; AlphaScreen AMA1-biotinylated RON2 peptide binding; Potency, µM (top dose mostly 58.2 µM), for the others: at the top dose activity change, negative = inhibition, most hits filed as inhibitors; 360,000 tested, 0.2% active; AID 720542, 2013;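 further: 0% = vehicle wells and -100% = peptide control; nearly all actives have a fitted effect of over 45% in size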
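AMA1 (3D7) with his tag at 25 nM final met compounds first, then biotinylated RON2 peptide at 25 nM; detection used donor plus acceptor beads, 10 µg/mL apiece, read by AlphaScreen after 30 min at room temperature.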
AmpC detergent = qHTS Inhibitors of AmpC Beta-Lactamase (assay with detergent) | AmpC hydrolysis of nitrocefin, absorbance 480 nm, 0.01% Triton | Potency, µM (titrated, usually from 114 µM), for inactives: at the top dose activity change, negative = inhibition, hits mostly inhibitors | 370,000 tested, 0.041% active | AID 485294, 2010;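 further: 0% = no-compound wells and -100% = no-enzyme wells; nearly all actives have a fitted effect of over 25% in size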
Target sequence (P00811 whole entry, looked up): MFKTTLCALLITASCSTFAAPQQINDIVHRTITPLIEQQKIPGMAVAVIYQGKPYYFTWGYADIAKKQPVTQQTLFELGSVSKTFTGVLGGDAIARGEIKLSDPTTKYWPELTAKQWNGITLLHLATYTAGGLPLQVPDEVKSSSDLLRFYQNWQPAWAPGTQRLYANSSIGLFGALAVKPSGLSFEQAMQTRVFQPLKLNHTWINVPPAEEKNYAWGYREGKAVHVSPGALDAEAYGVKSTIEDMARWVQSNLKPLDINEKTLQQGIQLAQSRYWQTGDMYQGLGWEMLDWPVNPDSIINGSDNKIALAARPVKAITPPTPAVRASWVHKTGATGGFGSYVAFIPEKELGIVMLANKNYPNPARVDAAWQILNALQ
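AmpC (5.3 nM in the dispensed reagent) in 20 mM phosphate pH 7.0 with 0.01% (detergent screen) or 0.0001% Triton X-100 was preincubated with compounds for 15 min at room temperature. Nitrocefin was then added from an 800 uM solution, and hydrolysis was followed at 480 nm.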
Lassa entry inh = qHTS for Inhibitors of binding or entry into cells for Lassa Virus | Lassa virus pseudotype entry inhibition, cell reporter | Potency, µM (titrated, usually from 37.9 µM), for the others: at the top dose activity change, negative = inhibition, usual class: inhibitors | 300,000 tested, 1.2% active | AID 540256, 2011; calls by dose curve; tested in HEK293 cells; further: nearly all actives have a fitted effect of over 50% in size
AmpC inh no detg = qHTS Inhibitors of AmpC Beta-Lactamase (assay without detergent); 330,000 tested, 0.52% active; P00811; Potency, µM (titrated, usually from 57.1 µM), without a hit: top-dose activity change, negative = inhibition, actives largely listed as inhibitors; AmpC nitrocefin hydrolysis, absorbance 480 nm, 0.0001% Triton;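 further: plate controls were no compound for no effect and no enzyme for full effect; nearly all actives have a fitted effect of over 20% in size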
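20 mM phosphate pH 7.0 + 0.01% (detergent screen) or 0.0001% Triton X-100; 5.3 nM AmpC reagent; cpd preinc 15 min RT; nitrocefin (800 uM stock) to start; A480 q20 s × 4 min; Activity was normalised to no-enzyme and no-compound control wells.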
MARV entry inh = qHTS for inhibitors of binding or entry into cells for Marburg Virus. Marburg virus pseudotyped entry inhibition, cell reporter. Potency, µM (doses to about 37.8 µM), for inactives: top-dose activity change, negative = inhibition, actives largely listed as inhibitors. 300,000 tested, 1.8% active; calls by dose curve; tested in HEK293 cells
Active calls of the source: *; ? = inconclusive; · = no result shown; [ ] = dose if it differs, or a comment. Rows were chosen to be rich in hits. Some 2.3% of all compounds tested hit in one or more screens of this group. Unless noted, the call rests on the fitted dose curve; in most records, active means well fitted curve in the direction sought with a large enough effect; inconclusive means small, poorly fitted or top-dose-only effect, or another doubt; inactive means no such curve, though single readings can be large; an effect the other way counts as inactive or inconclusive. Unless noted, on the % scale 0 is the no-effect control and ±100 the full control effect; potency means the concentration at half of the fitted maximal effect.

SMILES | AMA1 RON2 block | AmpC detergent | Lassa entry inh | AmpC inh no detg | MARV entry inh
O=[N+]([O-])c1ccc2c(c1)C(N1CCN(CCO)CC1)Cc1ccc(F)cc1S2 (configuration not stated) | -12% | · | · | · | ·
CCCCCCC(C)(C)c1ccc([C@@H]2C[C@H](O)CC[C@H]2CCCO)c(O)c1 | 5% | ? | ? | 238% | 13µM*
CN(C)CCCN(C(=O)CCc1ccccc1)c1nc2ccc(F)cc2s1 | 0% | -5% | -18% | 126% | -29%
c1ccc2oc(-c3csc(N4CCOCC4)n3)cc2c1 | -20% | -2% | ? | 12% | 7.9µM*
CCOc1ccc(-n2nc3ccc(NC(=O)c4ccc(-c5cccc(Cl)c5)o4)cc3n2)cc1 | · | 15% | 4%[46.1 µM] | · | ·
Cn1c(-c2ccccc2)cc2c3no[n+]([O-])c3ccc21 | -13% | 0% | 4.5µM* | 98% | 3.5µM*
CC1CCC(C(=O)NC(C(=O)OCC(=O)c2ccc(Br)cc2)C(C)C)CC1 (configuration not stated) | · | 11% | -12%[46.1 µM] | · | -16%[46.1 µM]
N=c1c2c(-c3ccccc3)c(-c3ccccc3)n(Cc3ccco3)c2ncn1CCCO | -26% | 2% | ? | 85% | 5.6µM*
CC/C(=N\N1CCCCCC1)c1c(O)n(-c2ccc(C)cc2)c(=O)[nH]c1=O | -11%[2.32 µM] | -3% | 0.4µM* | -8% | 11%
O=C(Nc1ccccc1C(=O)NCc1ccco1)Nc1cccc2ccccc12 | -9% | -5% | · | 20µM* | ·
CC(=O)Nc1cc(=O)c2cccnc2[nH]1 | 14µM* | · | 23%[46.1 µM] | · | 2%[46.1 µM]
CCCOc1ccc(OC(=O)c2cn(-c3ccc(OC)cc3)c(=O)c3ccccc23)cc1 | · | -4% | ? | · | ·
Nc1ccc(C#Cc2cncnc2Nc2ccc(OCc3cccc(F)c3)c(Cl)c2)cc1 | · | · | 3.1µM* | · | ·
O=C(Nc1nc2ccccc2s1)Nc1ccc(F)cc1F | -2% | 2% | -15%[46.1 µM] | -37% | ?
O=C(Nc1ccc(Cl)c(Cl)c1)Nc1nnc(CSc2ccccc2)s1 | -2% | 0% | 3.5µM* | -13% | 10µM*
COc1ccc(O[C@@H]2[C@H](O)CO[C@@H]2C=CC#Cc2ccccc2)cc1 | · | · | · | · | 8%[14.2 µM]
Cc1ccc(S(=O)(=O)N2CCN(c3ccnc4cc(Cl)ccc34)CC2)cc1C | -4% | -3% | -2%[46.1 µM] | 7% | ?
COc1cc(Nc2nccc(Nc3ccc4c(C)[nH]nc4c3)n2)cc(OC)c1OC | · | · | 25µM* | · | ·
O=C(CSc1ccccc1)Nc1ccccc1C(=O)O | 2% | 0% | ? | · | 18µM*
COc1ccc(S(=O)(=O)N2CCCCC2)cc1NC(=O)C1CC1 | -3% | 0% | · | -1% | ·
COC(=O)c1ccc(CCc2cc(O)ccc2O)cc1 | -3% | · | 13µM* | · | ?
Cc1ccc2nc(NC(=O)C3CCN(S(=O)(=O)c4cc([N+](=O)[O-])ccc4Cl)CC3)sc2c1 | -9% | -5% | ? | ? | 8.2µM*
COc1cccc(C(=O)Nc2nnc(SCC(=O)NC3CC3)s2)c1 | -21% | 8% | -22% | -3% | -26%
COC(=O)c1ccc([C@H]2/C(=C(\O)c3ccc(OC)cc3)C(=O)C(=O)N2c2cc(C)on2)cc1 | · | · | · | · | -24%[46.1 µM]
Cc1ccc(C)c(NC(=O)CSc2c3c(nc4ccc(Cl)cc24)CCCC3)c1 | · | 0% | -1%[46.1 µM] | · | -3%[46.1 µM]
SMILES | AMA1 RON2 block | AmpC detergent | Lassa entry inh | AmpC inh no detg | MARV entry inh
COc1ccccc1NC(=O)c1nn(-c2ccccc2)ccc1=O | -3% | -3% | 5% | 0.14µM* | -15%
C=C1CC(COc2ccc3c(C)c(Cl)c(=O)oc3c2)(c2ccccc2)OC1=O (configuration not stated) | -4% | · | 10µM* | · | 7.1µM*
CCCOC(=O)Nc1nc(-c2ccc(C)cc2)c(C)s1 | -16% | 2% | 11µM* | -30% | 0%[46.1 µM]
COCCn1c(SCc2ccccc2Cl)nc2c1c(=O)[nH]c(=O)n2C | 1% | ? | ? | 13% | 22%
O=C(NNC(=S)Nc1ccc(F)cc1)C1CC1c1ccc(Cl)cc1 (configuration not stated) | 19% | 2% | 0.41µM* | -48% | 0%
Cc1cccc2cc(CN(Cc3cccs3)Cc3nnnn3Cc3ccccc3)c(=O)[nH]c12 | -1% | -15% | ? | -1% | 16µM*
C=C(C)Cn1c(SCC#N)nc2ccccc2c1=O | 14% | -8% | 1% | -21% | 0%
COc1ccc(N2CCN(/C(=N\S(=O)(=O)c3ccc(C)cc3)Nc3nc(C)cc(C)n3)CC2)cc1 | -6% | 0% | 8.2µM* | 78% | -17%
Cc1ccc(NC(=O)CCS(=O)(=O)c2cc(Br)cc3c2N(C(=O)C2CC2)CC3)cc1 | · | 15% | -2%[46.1 µM] | · | 1%[46.1 µM]
CCc1ccc(NC(=O)C2=CC(c3cccs3)=NS(=O)(=O)N2C)cc1 | -19% | -10% | -18%[46.1 µM] | 18µM* | -19%[46.1 µM]
CC(=O)c1c(C)[nH]c(C(=O)Nc2nc(C)cs2)c1C | -1% | ? | 2.2µM* | -14%[11.4 µM] | 1.8µM*
O=C(c1ccco1)N1CCN(c2cc(=O)n(-c3ccc(Cl)cc3)c(=O)[nH]2)CC1 | 3% | ? | · | 45µM* | ·
O=C(CCCCCn1c(=S)[nH]c2ccc(N3CCOCC3)cc2c1=O)NC1CCN(Cc2ccccc2)CC1 | 58% | ? | 2% | 22% | ?
O=C1CS(=O)(=O)N(Cc2cccc(F)c2)c2ccc(Br)cc21 | 7% | 12% | · | -48% | ·
CCc1ccc(C(C)NC(=S)NCc2ccc(F)cc2)cc1 (configuration not stated) | 24% | -1% | ? | -6% | ?
Cc1ccc(S(=O)(=O)NCc2ccc3c(c2)cc(C)n3C)cc1 | -11% | ? | · | 25µM* | ·
CCc1cc(=O)oc2cc3occ(C)c3cc12 | 6%[2.32 µM] | 5% | 6% | -18% | -4%
CCOC(=O)c1ncccc1NC(=O)CC(=O)Nc1cccnc1C(=O)OCC | 14µM* | · | · | · | ·

High-throughput results (PubChem)
